Experimental data published in article PMC7862700, “An all-to-all approach to the identification of sequence-specific readers for epigenetic DNA modifications on cytosine”.

What was measured:
Assay in all cases: DAPPL (digital affinity profiling via proximity ligation, sequencing); 10 mM Tris-HCl pH 7.5, 50 mM NaCl, 1 mM DTT, 4% glycerol, room temperature, 30 min; GST-TFs on glutathione beads, 16-mer random dsDNA library, 0.1% formaldehyde crosslink after washing; high values mean tight binding
FLI1 = target: T1, FLI1 (Homo sapiens, UniProt Q01543 1-452); settings: protein: recombinant; tags: N-terminal GST; dsDNA, one strand shown
T1 sequence: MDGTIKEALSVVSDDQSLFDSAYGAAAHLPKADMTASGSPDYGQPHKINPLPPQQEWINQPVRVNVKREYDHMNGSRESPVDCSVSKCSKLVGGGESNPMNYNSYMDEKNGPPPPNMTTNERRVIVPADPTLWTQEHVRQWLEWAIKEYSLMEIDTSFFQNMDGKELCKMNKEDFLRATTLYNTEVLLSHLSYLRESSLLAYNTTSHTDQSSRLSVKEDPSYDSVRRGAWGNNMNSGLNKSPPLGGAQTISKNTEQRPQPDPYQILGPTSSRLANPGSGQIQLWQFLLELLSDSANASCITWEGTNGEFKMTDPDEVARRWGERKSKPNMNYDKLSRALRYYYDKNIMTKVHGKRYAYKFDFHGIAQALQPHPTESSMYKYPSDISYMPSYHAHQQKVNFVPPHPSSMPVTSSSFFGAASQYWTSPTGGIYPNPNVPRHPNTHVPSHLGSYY
Method in brief: (§1)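 Beads coated with glutathione captured GST-fused human transcription factors that had been expressed in yeast, and the factors were then given DNA barcodes and pooled with a tag-only sample. The pools were incubated with 200 nmole of a random double-stranded 16-mer DNA library in Tris/NaCl/DTT/glycerol buffer for 30 min at room temperature, washed, crosslinked with 0.1% formaldehyde and proximity-ligated with BsaI/T4 ligase at 37 °C for 1 h. PCR amplification and Illumina NextSeq500 sequencing came last. Binding signal is each hexamer's read frequency for a factor divided by its frequency for the tag-only sample.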

ELK1 = target: T2, ELK1 (Homo sapiens, UniProt P19419 1-428); settings: protein: recombinant; tags: N-terminal GST; dsDNA, one strand shown
T2 sequence: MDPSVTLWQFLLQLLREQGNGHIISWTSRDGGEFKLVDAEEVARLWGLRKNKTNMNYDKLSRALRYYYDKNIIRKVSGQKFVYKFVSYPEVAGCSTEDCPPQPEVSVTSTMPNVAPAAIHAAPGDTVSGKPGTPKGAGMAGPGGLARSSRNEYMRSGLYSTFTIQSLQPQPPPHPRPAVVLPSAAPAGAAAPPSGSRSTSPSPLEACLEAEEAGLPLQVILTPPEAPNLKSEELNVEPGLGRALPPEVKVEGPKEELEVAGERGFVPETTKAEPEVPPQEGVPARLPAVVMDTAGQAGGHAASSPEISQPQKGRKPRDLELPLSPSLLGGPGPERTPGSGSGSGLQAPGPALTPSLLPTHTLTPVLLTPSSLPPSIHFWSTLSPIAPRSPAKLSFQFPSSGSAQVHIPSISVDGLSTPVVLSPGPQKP
Method in brief: as §1

GABPA = target: T3, GABPA (Homo sapiens, UniProt Q06546 1-454); settings: protein: recombinant; tags: N-terminal GST; dsDNA, one strand shown
T3 sequence: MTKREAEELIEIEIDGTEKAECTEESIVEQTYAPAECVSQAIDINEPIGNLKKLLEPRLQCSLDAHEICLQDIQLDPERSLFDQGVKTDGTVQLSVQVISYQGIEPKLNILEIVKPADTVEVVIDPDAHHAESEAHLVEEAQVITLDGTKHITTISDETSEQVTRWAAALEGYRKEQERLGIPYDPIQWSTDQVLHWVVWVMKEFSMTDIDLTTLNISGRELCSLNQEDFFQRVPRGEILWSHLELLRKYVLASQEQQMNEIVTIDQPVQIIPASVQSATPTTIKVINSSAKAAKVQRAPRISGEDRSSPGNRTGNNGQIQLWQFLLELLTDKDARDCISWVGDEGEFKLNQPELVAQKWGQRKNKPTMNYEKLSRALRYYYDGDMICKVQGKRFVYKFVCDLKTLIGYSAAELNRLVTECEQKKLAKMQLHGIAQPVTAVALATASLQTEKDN
Method in brief: as §1

ERG = target: T4, ERG (Homo sapiens, UniProt P11308 1-479); settings: protein: recombinant; tags: N-terminal GST; dsDNA, one strand shown
T4 sequence: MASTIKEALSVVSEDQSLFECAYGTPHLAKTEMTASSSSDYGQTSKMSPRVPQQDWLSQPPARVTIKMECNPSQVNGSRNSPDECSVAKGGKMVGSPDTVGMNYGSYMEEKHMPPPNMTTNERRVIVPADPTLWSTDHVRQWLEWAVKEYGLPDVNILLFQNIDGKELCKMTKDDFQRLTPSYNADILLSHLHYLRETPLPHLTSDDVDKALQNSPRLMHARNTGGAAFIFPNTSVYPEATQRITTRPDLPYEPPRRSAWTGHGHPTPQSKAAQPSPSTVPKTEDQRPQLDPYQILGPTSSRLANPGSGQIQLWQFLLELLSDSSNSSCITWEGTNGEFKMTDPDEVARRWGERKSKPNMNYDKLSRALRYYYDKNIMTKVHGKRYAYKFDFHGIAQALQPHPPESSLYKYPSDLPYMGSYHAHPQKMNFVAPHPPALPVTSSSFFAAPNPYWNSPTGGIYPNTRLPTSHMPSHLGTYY
Method in brief: as §1

ELF1 = ELF1 (Homo sapiens, UniProt P32519 1-619); settings: protein: recombinant; tags: N-terminal GST; dsDNA, one strand shown
Method in brief: as §1

EHF = target: T5, EHF (Homo sapiens, UniProt Q9NZC4 1-300); settings: protein: recombinant; tags: N-terminal GST; dsDNA, one strand shown
T5 sequence: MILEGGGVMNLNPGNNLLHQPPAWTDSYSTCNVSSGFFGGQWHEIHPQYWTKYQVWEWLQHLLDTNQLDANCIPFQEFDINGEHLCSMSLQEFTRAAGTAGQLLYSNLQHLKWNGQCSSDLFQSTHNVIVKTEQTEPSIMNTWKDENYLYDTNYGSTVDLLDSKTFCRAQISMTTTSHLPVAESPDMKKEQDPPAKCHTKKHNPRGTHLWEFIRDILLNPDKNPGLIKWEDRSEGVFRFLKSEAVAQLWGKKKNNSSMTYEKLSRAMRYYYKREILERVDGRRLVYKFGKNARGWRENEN
Method in brief: as §1

SPI1 = SPI1 (Homo sapiens, UniProt P17947 1-270); settings: protein: recombinant; tags: N-terminal GST; dsDNA, one strand shown
Method in brief: as §1

SPIB = SPIB (Homo sapiens, UniProt Q01892 1-262); settings: protein: recombinant; tags: N-terminal GST; dsDNA, one strand shown
Method in brief: as §1

ELK3 = target: T6, ELK3 (Homo sapiens, UniProt P41970 1-407); settings: protein: recombinant; tags: N-terminal GST; dsDNA, one strand shown
T6 sequence: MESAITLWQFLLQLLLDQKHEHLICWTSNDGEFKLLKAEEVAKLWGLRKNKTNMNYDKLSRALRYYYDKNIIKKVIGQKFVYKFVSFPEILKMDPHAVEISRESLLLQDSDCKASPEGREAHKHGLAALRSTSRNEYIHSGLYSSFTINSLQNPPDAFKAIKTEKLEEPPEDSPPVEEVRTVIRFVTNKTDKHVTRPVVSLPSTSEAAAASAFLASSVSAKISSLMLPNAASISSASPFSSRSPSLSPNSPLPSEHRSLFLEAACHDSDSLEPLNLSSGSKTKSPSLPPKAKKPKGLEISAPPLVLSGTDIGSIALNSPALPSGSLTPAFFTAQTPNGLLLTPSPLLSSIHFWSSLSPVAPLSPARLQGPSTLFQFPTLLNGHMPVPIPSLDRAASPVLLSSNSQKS
Method in brief: as §1

FEV = target: T7, FEV (Homo sapiens, UniProt Q99581 1-238); settings: protein: recombinant; tags: N-terminal GST; dsDNA, one strand shown
T7 sequence: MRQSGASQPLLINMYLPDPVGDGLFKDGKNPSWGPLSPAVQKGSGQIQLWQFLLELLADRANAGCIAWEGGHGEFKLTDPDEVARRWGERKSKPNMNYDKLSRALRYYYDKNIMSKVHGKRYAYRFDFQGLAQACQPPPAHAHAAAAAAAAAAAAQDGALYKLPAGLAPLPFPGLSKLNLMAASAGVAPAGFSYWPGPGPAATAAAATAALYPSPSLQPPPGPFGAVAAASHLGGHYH
Method in brief: as §1

ETV5 = ETV5 (Homo sapiens, UniProt P41161 1-510); settings: protein: recombinant; tags: N-terminal GST; dsDNA, one strand shown
Method in brief: as §1

HSF1 = HSF1 (Homo sapiens, UniProt Q00613 1-529); settings: protein: recombinant; tags: N-terminal GST; chain copies: 3; dsDNA, one strand shown
Method in brief: as §1

SPIC = target: T8, SPIC (Homo sapiens, UniProt Q8N5J4 1-248); settings: protein: recombinant; tags: N-terminal GST; dsDNA, one strand shown
T8 sequence: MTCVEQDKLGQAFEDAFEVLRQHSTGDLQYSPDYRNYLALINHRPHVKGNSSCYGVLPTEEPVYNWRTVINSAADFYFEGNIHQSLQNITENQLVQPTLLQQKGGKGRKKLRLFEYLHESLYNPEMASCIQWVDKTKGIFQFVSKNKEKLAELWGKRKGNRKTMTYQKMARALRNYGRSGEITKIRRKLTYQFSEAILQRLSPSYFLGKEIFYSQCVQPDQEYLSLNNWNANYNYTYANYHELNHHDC
Method in brief: as §1

ELF4 = ELF4 (Homo sapiens, UniProt Q99607 1-663); settings: protein: recombinant; tags: N-terminal GST; dsDNA, one strand shown
Method in brief: as §1

ELK4 = target: T9, ELK4 (Homo sapiens, UniProt P28324-2 1-405); settings: protein: recombinant; tags: N-terminal GST; dsDNA, one strand shown
T9 sequence: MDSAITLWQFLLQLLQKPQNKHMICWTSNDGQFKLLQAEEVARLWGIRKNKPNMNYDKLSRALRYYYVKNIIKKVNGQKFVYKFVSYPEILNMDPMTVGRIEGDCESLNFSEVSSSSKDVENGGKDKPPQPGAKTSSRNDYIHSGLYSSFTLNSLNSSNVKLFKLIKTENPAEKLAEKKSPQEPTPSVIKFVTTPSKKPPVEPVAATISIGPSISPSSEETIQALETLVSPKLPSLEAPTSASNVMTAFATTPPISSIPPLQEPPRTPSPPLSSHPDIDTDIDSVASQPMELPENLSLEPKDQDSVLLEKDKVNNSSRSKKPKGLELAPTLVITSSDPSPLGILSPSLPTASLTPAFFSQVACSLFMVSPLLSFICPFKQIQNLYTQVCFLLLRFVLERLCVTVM
Method in brief: as §1

ETV2 = target: T10, ETV2 (Homo sapiens, UniProt O00321 1-342); settings: protein: recombinant; tags: N-terminal GST; dsDNA, one strand shown
T10 sequence: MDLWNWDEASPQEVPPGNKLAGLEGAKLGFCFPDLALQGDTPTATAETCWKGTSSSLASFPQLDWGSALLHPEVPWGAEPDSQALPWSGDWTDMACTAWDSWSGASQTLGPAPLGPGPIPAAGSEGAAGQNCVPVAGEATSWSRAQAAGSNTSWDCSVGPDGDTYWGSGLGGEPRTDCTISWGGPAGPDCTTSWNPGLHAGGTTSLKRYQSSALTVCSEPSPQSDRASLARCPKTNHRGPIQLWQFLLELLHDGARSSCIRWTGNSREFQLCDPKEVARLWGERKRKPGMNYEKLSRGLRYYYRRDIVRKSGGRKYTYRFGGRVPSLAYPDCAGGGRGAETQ
Method in brief: as §1

ELF3 = target: T11, ELF3 (Homo sapiens, UniProt P78545 1-371); settings: protein: recombinant; tags: N-terminal GST; dsDNA, one strand shown
T11 sequence: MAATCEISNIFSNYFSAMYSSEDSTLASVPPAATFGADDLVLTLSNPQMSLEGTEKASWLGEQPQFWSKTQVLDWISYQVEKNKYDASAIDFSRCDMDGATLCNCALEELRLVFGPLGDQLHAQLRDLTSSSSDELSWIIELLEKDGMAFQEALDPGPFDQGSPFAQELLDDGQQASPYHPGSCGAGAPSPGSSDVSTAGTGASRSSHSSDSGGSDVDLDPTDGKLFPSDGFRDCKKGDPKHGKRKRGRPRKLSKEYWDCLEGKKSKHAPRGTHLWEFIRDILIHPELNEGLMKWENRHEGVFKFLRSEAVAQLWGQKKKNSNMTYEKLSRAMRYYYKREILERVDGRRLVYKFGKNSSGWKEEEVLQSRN
Method in brief: as §1

CRX = CRX (Homo sapiens, UniProt O43186 1-299); settings: protein: recombinant; tags: N-terminal GST; dsDNA, one strand shown
Method in brief: as §1

ETV1 = ETV1 (Homo sapiens, UniProt P50549 1-477); settings: protein: recombinant; tags: N-terminal GST; dsDNA, one strand shown
Method in brief: as §1

Sequence of ELF4 (Q99607 whole entry): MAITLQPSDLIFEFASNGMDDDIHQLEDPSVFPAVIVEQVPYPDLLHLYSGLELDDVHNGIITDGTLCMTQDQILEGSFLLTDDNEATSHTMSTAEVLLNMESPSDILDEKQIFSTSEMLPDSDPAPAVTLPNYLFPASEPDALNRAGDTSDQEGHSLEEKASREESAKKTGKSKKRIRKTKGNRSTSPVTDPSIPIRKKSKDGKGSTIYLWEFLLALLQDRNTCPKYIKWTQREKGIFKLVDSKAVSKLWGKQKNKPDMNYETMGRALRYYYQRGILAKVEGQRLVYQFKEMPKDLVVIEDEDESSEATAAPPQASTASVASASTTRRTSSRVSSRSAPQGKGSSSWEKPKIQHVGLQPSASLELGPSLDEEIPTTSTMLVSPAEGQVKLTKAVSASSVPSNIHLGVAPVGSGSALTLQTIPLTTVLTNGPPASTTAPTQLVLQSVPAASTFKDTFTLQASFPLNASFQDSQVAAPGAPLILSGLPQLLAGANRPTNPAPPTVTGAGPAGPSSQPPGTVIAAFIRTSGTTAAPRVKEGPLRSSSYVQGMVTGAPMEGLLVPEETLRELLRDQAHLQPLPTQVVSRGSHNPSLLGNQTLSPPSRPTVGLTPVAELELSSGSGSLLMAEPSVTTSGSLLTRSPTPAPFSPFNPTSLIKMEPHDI
Sequence of ELF1 (P32519 whole entry): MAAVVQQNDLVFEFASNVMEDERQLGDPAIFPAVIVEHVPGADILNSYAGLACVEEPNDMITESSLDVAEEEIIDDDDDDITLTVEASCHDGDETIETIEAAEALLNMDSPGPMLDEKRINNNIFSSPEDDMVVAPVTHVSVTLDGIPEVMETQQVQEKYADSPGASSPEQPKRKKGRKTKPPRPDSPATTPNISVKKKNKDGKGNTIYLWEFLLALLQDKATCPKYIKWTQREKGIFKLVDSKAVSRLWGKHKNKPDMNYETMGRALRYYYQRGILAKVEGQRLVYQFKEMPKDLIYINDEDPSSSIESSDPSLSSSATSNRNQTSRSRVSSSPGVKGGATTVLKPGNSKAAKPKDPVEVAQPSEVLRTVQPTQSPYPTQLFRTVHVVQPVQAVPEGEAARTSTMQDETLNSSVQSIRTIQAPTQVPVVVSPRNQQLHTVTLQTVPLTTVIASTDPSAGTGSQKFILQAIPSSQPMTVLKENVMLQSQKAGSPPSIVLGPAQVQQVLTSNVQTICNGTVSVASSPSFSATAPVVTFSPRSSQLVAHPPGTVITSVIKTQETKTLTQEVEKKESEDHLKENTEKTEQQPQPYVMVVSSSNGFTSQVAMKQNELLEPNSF
Sequence of ETV1 (P50549 whole entry): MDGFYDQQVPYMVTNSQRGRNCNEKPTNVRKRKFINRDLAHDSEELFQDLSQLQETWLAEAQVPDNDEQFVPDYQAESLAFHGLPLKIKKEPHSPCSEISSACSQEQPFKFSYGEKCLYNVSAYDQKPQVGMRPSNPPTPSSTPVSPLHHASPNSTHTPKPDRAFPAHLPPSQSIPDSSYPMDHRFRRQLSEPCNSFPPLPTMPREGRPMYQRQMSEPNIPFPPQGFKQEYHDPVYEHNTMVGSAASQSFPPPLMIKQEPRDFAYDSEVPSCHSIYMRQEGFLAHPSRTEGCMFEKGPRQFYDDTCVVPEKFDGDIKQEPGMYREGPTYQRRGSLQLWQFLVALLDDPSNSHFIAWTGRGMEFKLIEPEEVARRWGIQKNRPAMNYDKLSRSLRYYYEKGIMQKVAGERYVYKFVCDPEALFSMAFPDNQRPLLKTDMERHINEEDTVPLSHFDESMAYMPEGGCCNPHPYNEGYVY
Sequence of HSF1 (Q00613 whole entry): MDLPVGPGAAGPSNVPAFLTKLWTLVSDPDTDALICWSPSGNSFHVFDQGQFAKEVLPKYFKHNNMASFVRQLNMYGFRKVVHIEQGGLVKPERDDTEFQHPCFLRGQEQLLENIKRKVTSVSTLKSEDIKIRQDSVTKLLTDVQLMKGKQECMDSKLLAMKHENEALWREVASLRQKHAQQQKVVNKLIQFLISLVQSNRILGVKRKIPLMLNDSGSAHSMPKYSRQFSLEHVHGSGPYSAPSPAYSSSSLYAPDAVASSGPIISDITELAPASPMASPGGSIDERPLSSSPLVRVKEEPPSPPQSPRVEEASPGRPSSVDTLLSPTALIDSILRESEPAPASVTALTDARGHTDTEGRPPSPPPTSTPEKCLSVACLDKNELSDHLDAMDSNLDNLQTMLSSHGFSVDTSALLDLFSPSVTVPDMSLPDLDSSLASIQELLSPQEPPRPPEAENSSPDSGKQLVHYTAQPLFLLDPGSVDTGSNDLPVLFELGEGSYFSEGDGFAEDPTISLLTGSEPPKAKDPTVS
Sequence of ETV5 (P41161 whole entry): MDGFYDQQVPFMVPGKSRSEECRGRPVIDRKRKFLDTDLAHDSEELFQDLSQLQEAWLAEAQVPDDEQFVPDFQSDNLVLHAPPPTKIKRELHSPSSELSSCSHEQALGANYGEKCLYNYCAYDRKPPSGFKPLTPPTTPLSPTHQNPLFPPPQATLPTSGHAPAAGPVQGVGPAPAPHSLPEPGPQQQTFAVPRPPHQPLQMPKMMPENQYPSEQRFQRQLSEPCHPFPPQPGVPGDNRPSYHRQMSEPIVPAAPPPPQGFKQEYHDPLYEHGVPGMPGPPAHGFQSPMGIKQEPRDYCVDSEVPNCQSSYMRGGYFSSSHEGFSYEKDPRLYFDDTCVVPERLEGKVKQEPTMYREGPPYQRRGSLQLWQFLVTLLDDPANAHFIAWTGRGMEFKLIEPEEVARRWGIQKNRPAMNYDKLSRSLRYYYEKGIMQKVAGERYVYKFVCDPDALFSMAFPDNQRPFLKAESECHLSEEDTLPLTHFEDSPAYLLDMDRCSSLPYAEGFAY
Sequence of SPIB (Q01892 whole entry): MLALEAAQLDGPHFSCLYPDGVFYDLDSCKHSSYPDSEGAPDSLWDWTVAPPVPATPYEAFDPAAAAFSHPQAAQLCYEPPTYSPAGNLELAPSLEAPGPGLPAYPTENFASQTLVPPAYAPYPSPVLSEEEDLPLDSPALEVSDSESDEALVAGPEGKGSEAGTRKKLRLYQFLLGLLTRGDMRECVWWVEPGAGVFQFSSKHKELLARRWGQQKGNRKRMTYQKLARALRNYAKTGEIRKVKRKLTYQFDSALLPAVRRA
Sequence of CRX (O43186 whole entry): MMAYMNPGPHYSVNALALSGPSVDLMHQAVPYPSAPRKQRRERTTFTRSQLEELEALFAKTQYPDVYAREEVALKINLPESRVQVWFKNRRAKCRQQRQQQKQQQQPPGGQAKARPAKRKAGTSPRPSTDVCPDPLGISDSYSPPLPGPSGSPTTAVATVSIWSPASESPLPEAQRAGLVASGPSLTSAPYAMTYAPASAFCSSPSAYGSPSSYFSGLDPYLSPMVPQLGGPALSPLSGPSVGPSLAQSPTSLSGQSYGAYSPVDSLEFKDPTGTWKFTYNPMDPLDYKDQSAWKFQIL

For GCACTA, the binding signal (FLI1) was 1.18 fold enrichment (6-mer frequency, TF over GST control), the binding signal (ELK1) was 1.2 fold enrichment (6-mer frequency, TF over GST control) and the binding signal (GABPA) was 1.23 fold enrichment (6-mer frequency, TF over GST control). For the same sequence, the binding signal (ERG) was 1.11 fold enrichment (6-mer frequency, TF over GST control), the binding signal (ELF1) was 1.16 fold enrichment (6-mer frequency, TF over GST control) and the binding signal (EHF) was 1.21 fold enrichment (6-mer frequency, TF over GST control). For the same sequence, the binding signal (SPI1) was 1.19 fold enrichment (6-mer frequency, TF over GST control), the binding signal (SPIB) was 1.3 fold enrichment (6-mer frequency, TF over GST control) and the binding signal (ELK3) was 1.23 fold enrichment (6-mer frequency, TF over GST control). The binding signal (FEV) was 1.19 fold enrichment (6-mer frequency, TF over GST control), the binding signal (ETV5) was 1.13 fold enrichment (6-mer frequency, TF over GST control) and the binding signal (HSF1) was 1.11 fold enrichment (6-mer frequency, TF over GST control). For the same sequence, the binding signal (SPIC) was 1.12 fold enrichment (6-mer frequency, TF over GST control), the binding signal (ELF4) was 1.27 fold enrichment (6-mer frequency, TF over GST control) and the binding signal (ELK4) was 1.13 fold enrichment (6-mer frequency, TF over GST control). For the same sequence, the binding signal (ETV2) was 1.22 fold enrichment (6-mer frequency, TF over GST control), the binding signal (ELF3) was 1.29 fold enrichment (6-mer frequency, TF over GST control) and the binding signal (CRX) was 1.17 fold enrichment (6-mer frequency, TF over GST control). The binding signal (ETV1) was 1.15 fold enrichment (6-mer frequency, TF over GST control).
